Bioassay records: PubChem, several laboratories
CYP2C19 inhib: blockers of cytochrome P450 2C19 activity – biochemical, luminescence, ADME assay, primary screen; P33261; CYP2C19 Supersomes, luciferin-H EGE luminescence, 30 min; inhibition, % at 5 µM; hit rate 21% among 96,000;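 active = CYP2C19 inhibition above a set limit at 5 µM in the primary screen, cut at about 50% in these data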;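 also: plate controls were negative control wells for no effect and 2.5 mM tranylcypromine positive control for full effect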
CYP2C19 activ: human CYP2C19 activators, primary screen, biochemical, luminescence | Cytochrome P450 2C19 (Homo sapiens), P33261 | recombinant CYP2C19, luciferin-H EGE luminescence; hits give high values; 0 = fully inhibited enzyme, 1 = untreated enzyme | activation factor at 5 µM | 96,000 tested, under 10 active | AID 1025, 2008;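 active = activation factor of at least 2 at 5 µM in the primary screen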;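 also: 0 = wells with 2.5 mM tranylcypromine and 1 = vehicle-only wells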
CYP2C9 inh: blockers of cytochrome P450 2C9 activity – biochemical, luminescence, ADME assay, primary screen. CYP2C9 Supersomes, luciferin-H conversion. inhibition, % at 5 µM. hit rate 20% among 96,000;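 active = blocking of liver enzyme CYP2C9 beyond about 50% at 5 µM, limit read from the data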
Target sequence (P11712 whole entry, looked up): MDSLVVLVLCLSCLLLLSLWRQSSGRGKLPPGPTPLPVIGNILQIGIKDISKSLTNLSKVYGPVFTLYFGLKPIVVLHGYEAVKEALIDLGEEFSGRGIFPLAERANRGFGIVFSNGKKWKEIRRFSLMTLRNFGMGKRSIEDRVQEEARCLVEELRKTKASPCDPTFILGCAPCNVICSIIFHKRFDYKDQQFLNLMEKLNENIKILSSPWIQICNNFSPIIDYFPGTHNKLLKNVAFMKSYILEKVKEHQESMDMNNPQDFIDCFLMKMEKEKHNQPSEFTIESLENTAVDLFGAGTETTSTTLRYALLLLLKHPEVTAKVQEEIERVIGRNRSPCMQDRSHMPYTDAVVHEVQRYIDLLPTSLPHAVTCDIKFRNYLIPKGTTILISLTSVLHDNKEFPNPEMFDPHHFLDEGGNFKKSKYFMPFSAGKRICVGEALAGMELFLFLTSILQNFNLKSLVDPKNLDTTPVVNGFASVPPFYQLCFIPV
CYP2C9 activ: human CYP2C9 activators, primary screen, biochemical, luminescence | Cytochrome P450 2C9 (Homo sapiens), P11712 | activation factor at 5 µM | AID 1024, 2008 | recombinant CYP2C9, luciferin-H conversion; hits give high values; factor 1 = untreated enzyme, 0 = blocked | hit rate 1.4% among 96,000;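 active = activation factor of 2 or more for CYP2C9 at a 5 µM dose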;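 also: 0 = sulfaphenazole-blocked wells and 1 = vehicle-only wells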
sEH inhibitor: soluble epoxide hydrolase inhibitors, primary screen, biochemical, human sEH; Bifunctional epoxide hydrolase 2 (Homo sapiens), P34913; recombinant human sEH enzymatic activity assay; inhibition, % at 2 µM; hit rate 0.34% among 91,000; AID 707, 2007; in the data active = inhibition above about 80%
sEH act: soluble epoxide hydrolase activators, primary screen, biochemical, human sEH. purified human sEH enzymatic activity, activator screen. activation, % at 2 µM. hit rate 0.04% among 91,000; in the data active = activation above about 37%
* hit, by the source's call; . = no result shown. Sampled rows, rich in hits. Any-hit rate of the full collection: about 27%.

SMILES	CYP2C19 inhib	CYP2C19 activ	CYP2C9 inh	CYP2C9 activ	sEH inhibitor	sEH act
c1ccc(Cn2nnnc2C(c2cccs2)N2CCCCCC2)cc1 (stereo not given)	.	.	.	.	-4.5	5.2
O=C(NNC(=O)c1ccco1)c1cccc([N+](=O)[O-])c1	-0.3	1	6.5	0.9	-0.7	1.9
Cc1ccc(S(=O)(=O)Cc2cccc(C(=O)N3CCOCC3)c2)cc1	-0.9	1	-21.0	1.2	3.9	1.3
Cc1ccc(C)n1-n1c(C)nc2scc(-c3cccs3)c2c1=O	78.9*	0.2	70.6*	0.3	.	.
O=C(O)c1ccccc1CSc1ncn[nH]1	-8.2	1.1	-19.5	1.2	-9.4	9.2
CN(C)c1nc(NCc2ccccc2)nc(N/N=C/c2ccc(Cl)cc2Cl)n1	8.5	0.9	13.7	0.9	-4.2	3.0
CCn1c(SC(C)C(=O)O)nc2sc3c(c2c1=O)CCC3 (stereo not given)	-5.1	1.1	74.1*	0.3	.	.
COc1ccc(N2CCCCn3c2nc2c3c(=O)n(C)c(=O)n2C)cc1	32.1	0.7	36.4	0.6	-15.1	14.6
COc1ccccc1N1CCN(C(=O)c2ccc(Cl)c(S(=O)(=O)NCc3ccco3)c2)CC1	69.6*	0.3	77.4*	0.2	2.8	-1.4
CCOC(=O)C1CCCN(S(=O)(=O)Cc2ccccc2)C1 (stereo not given)	20.1	0.8	10.0	0.9	-9.1	8.7
COc1cccc(-c2nc(CS(=O)CC(=O)NCc3ccccc3Cl)c(C)o2)c1 (stereo not given)	29.6	0.7	63.7*	0.4	64.6	-65.0
O=C(N=NC(=O)c1ccc2c(O)n(C3CCCCC3)c(O)c2c1)c1cccnc1	23.9	0.8	22.0	0.8	-15.6	14.2
COC(=O)c1[nH]c2ccc(C)cc2c1NS(=O)(=O)c1ccc(F)c(C)c1	75.5*	0.2	52.1*	0.5	-11.5	10.9
CCOC(=O)N1CCN(S(=O)(=O)c2ccc(OCC)cc2)CC1	76.5*	0.2	35.4	0.6	-6.5	7.3
CC(C)NC(=S)Nc1ccc(Oc2ccccc2)cc1	72.1*	0.3	39.8	0.6	38.0	-38.2
C/C(=C\c1ccccc1)C(=O)Nc1cc(C)on1	6.4	0.9	21.2	0.8	-1.2	-3.1
Cc1c(C#N)c2ccccc2n1CCOc1ccccc1F	39.8	0.6	51.0*	0.5	3.5	-3.9
COCCNC(=O)c1c(NC(=O)c2nc(SC)ncc2Cl)sc2c1CCCC2	-6.5	1.1	-1.2	1	-10.1	8.0
COc1ccc2c(c1)CC(C1(O)C(=O)Nc3ccccc31)C2=O (stereo not given)	82.9*	0.2	18.0	0.8	0.4	0.7
CC(=O)c1c(C)[nH]c(C(=O)N2CCCCCC2)c1C	22.7	0.8	14.8	0.9	1.4	-2.1
N#CCCSc1ccccc1NC(=O)c1ccc(S(=O)(=O)N2CCCC2)cc1	19.2	0.8	75.6*	0.2	-9.1	8.5
CC(=O)N1CCN(C2c3cccc4cccc(c34)C2NS(=O)(=O)c2ccccc2)CC1 (stereo not given)	73.9*	0.3	68.0*	0.3	10.5	-8.1
Cc1ccc(NC2c3ccccc3C(=O)N2CCN2CCOCC2)cc1 (stereo not given)	81.5*	0.2	27.1	0.7	-2.2	-0.5
CC(=O)N=C1SC2CS(=O)(=O)CC2N1c1cccc(Cl)c1Cl (stereo not given)	11.1	0.9	66.5*	0.3	5.9	-4.3
O=C(c1cc2ccccc2oc1=O)N(Cc1ccco1)Cc1cccs1	33.3	0.7	66.0*	0.3	5.1	-4.9
SMILES	CYP2C19 inhib	CYP2C19 activ	CYP2C9 inh	CYP2C9 activ	sEH inhibitor	sEH act
Cc1cccc(CN2CCN(CC(=O)NCc3ccc(F)cc3)C2=O)c1	.	.	.	.	-6.5	5.6
COC(=O)C(NC(=O)c1ccc(F)cc1)(Nc1ncc(S(=O)(=O)c2ccc([N+](=O)[O-])cc2)s1)C(F)(F)F (stereo not given)	50.5*	0.5	87.9*	0.1	0.9	-0.8
Nc1ccccc1C(=O)NNc1ncc(C(F)(F)F)cc1Cl	20.6	0.8	-17.0	1.2	-2.7	3.7
COc1ccccc1N1CCN(C(=O)c2ccoc2C)CC1	73.9*	0.3	16.4	0.8	-9.6	12.9
Cc1nc2sc(C(c3cccc(F)c3)N3CCCC(C)C3)c(O)n2n1 (stereo not given)	11.7	0.9	-21.1	1.2	7.2	-4.4
CCOC(=O)c1ccc(NC(=O)CSCc2ccco2)cc1	25.4	0.7	47.6	0.5	-17.4	20.5
COc1ccc(Cn2c(/C=C/c3ccccc3)nc3ccccc32)cc1	37.9	0.6	91.4*	0.1	.	.
Cc1ccc(-c2noc(C3CCCN(C(=O)C4CCCCC4)C3)n2)o1 (stereo not given)	53.1*	0.5	59.6*	0.4	17.9	-16.6
CCCCC(CC)C1OCC(CN2CCCC2)O1 (stereo not given)	17.1	0.8	-0.8	1	-10.3	10.4
CCOC(=O)c1c(C)[nH]c(C(=O)OCC(=O)NC(C)C)c1C	3.7	1	44.7	0.6	10.9	-11.1
Cc1ccc(NC2OC(CO)C(O)C(O)C2O)cc1 (stereo not given)	26.5	0.7	11.7	0.9	-12.8	13.9
Clc1ccc(-c2nn3c(-c4ccncc4)nnc3s2)c(Cl)c1	83.8*	0.2	15.3	0.8	.	.
O=C(C1CCN(S(=O)(=O)c2cccnc2)CC1)N1CCN(c2ccccc2Cl)CC1	-16.5	1.2	-18.9	1.2	-10.1	8.1
FC(F)(F)c1nnc2ccc(-n3ccnc3)nn12	-3.3	1	-1.1	1	10.4	-11.8
O=c1c(Cl)c(N/N=C/c2ccc(Br)cc2)cnn1-c1ccccc1	-0.6	1	11.6	0.9	9.3	-6.6
OC12CCCCC1C(c1ccc3c(c1)OCO3)N(Cc1cccc(F)c1)CC2 (stereo not given)	78.7*	0.2	79.0*	0.2	-7.6	7.8
Cn1c(SCC(=O)Nc2nccs2)nnc1-c1ccncc1	40.5	0.6	31.6	0.7	.	.
C/C(=N/NC(N)=S)c1ccccc1[N+](=O)[O-]	-1.3	1	-3.2	1	7.5	-5.8
CC(=O)N1CCN(c2nc(-c3ccco3)c3c(c2C#N)CC(C)(C)SC3)CC1	46.7	0.5	77.7*	0.2	20.4	-19.8
Cc1cccc(OCC(=O)OCC(=O)c2c(N)n(C)c(=O)n(C)c2=O)c1	44.6	0.6	10.5	0.9	-0.1	-0.2
CCOC(=O)Nc1ccc(S(=O)(=O)Nc2nc(C)cc(C)n2)cc1	-3.2	1	-22.6	1.2	2.9	-1.0
N#CCCSc1nc(N2CCOCC2)c2c(c1C#N)CCCC2	91.1*	0.1	97.0*	0	2.1	1.5
CCCCNC(=O)Cc1coc2ccc3ccccc3c12	64.1*	0.4	-207.6	3.1*	10.0	-6.9
CC(=O)Nc1cc(C(=O)N2CCCC2)ccc1S(=O)(=O)c1ccc(Cl)cc1	-3.2	1	6.1	0.9	-18.3	15.2
O=C1CN(C(=O)COC(=O)c2ccccc2NC(=O)c2ccco2)c2ccccc2N1	38.2	0.6	75.7*	0.2	3.4	-3.8
Cc1ccc(-c2cc(C(=O)NCc3ccco3)c3ccccc3n2)o1	-5.8	1.1	15.4	0.8	-9.5	10.6
